Several values for one entry are separate records, joined by “and”; a condition that tells them apart may be missing. Equal entries are not always repeated. For part of these data: Potency and affinity values are given separately. Where a structure was tested more than once in an assay, its records may differ in their call. Activity calls are given as the source filed them.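 Rule for the calls, unless noted: active = thallium flux through the channel raised or lowered by more than 3 SD from vehicle-only wells, actives on both sides; inactive = the rest.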
Key:
[1] = polyglutamine-triggered caspase-3 activation inhibitors, cell-based (AID 1583); conditions: polyglutamine-induced caspase-3 activation, cell assay; stronger effect = higher value;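 tested at 10 µM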
[2] = suppressors of polyQ aggregation in yeast, 75Q-TubU reporter (AID 1593); conditions: Yeast 75Q polyglutamine aggregation reporter
[3] = rescue of polyQ-huntingtin neuronal dysfunction in worms, whole organism, C. elegans mechanosensory neurons, N-terminal huntingtin (AID 1599); conditions: touch response, stronger effect = higher value
[4] = inhibitors of mitochondrial cytochrome c release, biochemical, purified mitochondria (AID 1603); conditions: stronger effect = lower value;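 note: mouse liver mitochondria challenged with calcium chloride; signal normalized to the plate average as 100%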
[5] = inhibitors of polyQ protein aggregation (AID 1604); conditions: polyglutamine-induced protein aggregation inhibition assay; stronger effect = higher value; tested at 2.5 µM
[6] = enhancers of glutamate uptake in motor neurons, MN-1 cell line (AID 1612); conditions: MN-1 motor neuron cells, stronger effect = higher value;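 note: tested at 1 µM final; 0% = mean of DMSO vehicle wells on each plate; positive means more glutamate uptake than control and negative means less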
[7] = suppressors of polyglutamine aggregation in yeast, 75Q-TubH (AID 1616); conditions: S. cerevisiae 75Q-TubH polyglutamine aggregation suppression; stronger effect = higher value
[8] = hESC survival regulators, cell-based (AID 493140; call rule not given here;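 note: cells exposed to compounds for four days before counting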); conditions: human embryonic stem cell survival screen; stronger effect = higher value
[9] = Cy5 fluorescence interference with SSB-bound oligo, artefact control for HCV NS3 helicase inhibitor project, biochemical, NIH Clinical Collection, E. coli SSB (AID 743268; call rule not given here)
[10] = modulation of C. elegans fzo-1 (AID 1259413; call rule not given here;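 note: fzo-1 mutant C. elegans worms in liquid wells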); conditions: C. elegans fzo-1 modulator screen, mean read-out; stronger effect = higher value
[11] = viability rescue of complex I mutant cybrids, primary screen, cell-based, galactose medium, ATP luminescence (AID 1645843;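 active = z-score of at least 1.8 in each of two replicates, scored against plate mean and spread of sample wells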;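 note: positive z means more ATP and so rescue of galactose-driven cybrid death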); conditions: complex I mutant cybrid cells, 72 h, stronger effect = higher value
F380Y/beta1 = assay: modulators of BK channel variants, profiling panel, selectivity assay, cell-based, U2OS BacMam, thallium flux, beta subunits (AID 1259406); conditions: at 30 µM;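 note: initial slope of Thallos dye fluorescence rise after thallium is added; log ratio against the mean of 0.3% DMSO vehicle wells on the same plate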
F380Y/beta4 = assay: as above; conditions: at 30 µM
R275C = assay: as above; conditions: at 30 µM
R275C/beta1 = assay: as above; conditions: at 30 µM
R275C/beta2Delta = assay: as above; conditions: at 30 µM
R275C/beta4 = assay: as above; conditions: at 30 µM
R275C/Slo1WT/beta2 = assay: as above; conditions: at 30 µM
[12] = liver-stage malaria parasite growth inhibition, primary screen, cell-based, HepG2, luciferase luminescence, HepG2 viability (AID 624349; in the data active = parasite load remaining mostly below about 12%, no sharp cut-off; inactive = mostly above about 10%;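 note: 100% = mean of DMSO negative control wells on the same plate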); conditions: P. berghei liver stage in HepG2, luciferase luminescence, concentration not given here; parasite load remaining: stronger effect = lower value; viability: measured here: HepG2 viability without parasites
[13] = test system: Hepatitis C virus NS3 helicase; assay: HCV NS3 helicase inhibitors, primary screen, biochemical, fluorescence polarization, LOPAC1280 library (AID 687035; in the data active = inhibition above about 37%); conditions: Purified HCV NS3 helicase, Cy5-dT15 ssDNA binding fluorescence polarization; stronger effect = higher value; concentration not given here

c1ccc2c(CC3=NCCN3)cccc2c1
inhibition [1]: 16.4%
score [2]: 1.41
rescue above control [3]: -1.7
cytochrome c release ratio [4]: 1.14
inhibition of aggregation [5]: 79.6%
glutamate uptake change [6]: -6.49%
aggregation suppression score [7]: 1.49
survival [8]: 12.7 (inactive)
fluorescence ratio [9]: 1.03 (inactive)
mean signal [10]: 245 (inactive)
z-score [11]: 0.47 (inactive) and 0.505 (inactive)
log fold change Tl+ flux (F380Y/beta1): 0.0282 (inactive)
log fold change Tl+ flux (F380Y/beta4): 0.0394 (inactive)
log fold change Tl+ flux (R275C): -0.0401 (inactive)
log fold change Tl+ flux (R275C/beta1): -0.0378 (inactive)
log fold change Tl+ flux (R275C/beta2Delta): 0.00508 (inactive)
log fold change Tl+ flux (R275C/beta4): -0.0196 (inactive)
log fold change Tl+ flux (R275C/Slo1WT/beta2): -0.0172 (inactive)

CCCCCCCCCCC[C@@H](C[C@@H]1OC(=O)[C@H]1CCCCCC)OC(=O)[C@H](CC(C)C)NC=O
parasite load remaining [12]: 74.9% (inactive)
viability [12]: 74.1%
fluorescence ratio [9]: 1.04 (inactive)
mean signal [10]: 258 (inactive)
z-score [11]: 0.54 (inactive)
log fold change Tl+ flux (F380Y/beta1): 0.0468 (inactive)
log fold change Tl+ flux (F380Y/beta4): 0.0138 (inactive)
log fold change Tl+ flux (R275C): -0.0306 (inactive)
log fold change Tl+ flux (R275C/beta1): -0.0228 (inactive)
log fold change Tl+ flux (R275C/beta2Delta): -0.0121 (inactive)
log fold change Tl+ flux (R275C/beta4): -0.0426 (inactive)
log fold change Tl+ flux (R275C/Slo1WT/beta2): -0.00736 (inactive)

O[C@@H](c1cc(C(F)(F)F)nc2c(C(F)(F)F)cccc12)[C@H]1CCCCN1
parasite load remaining [12]: -2.37% (inactive)
viability [12]: 0.505%
fluorescence ratio [9]: 1.04 (inactive)
mean signal [10]: 213 (inactive)
z-score [11]: -1.5 (inactive)
log fold change Tl+ flux (F380Y/beta1): 0.529 (active)
log fold change Tl+ flux (F380Y/beta4): 0.648 (active)
log fold change Tl+ flux (R275C): 0.256 (active)
log fold change Tl+ flux (R275C/beta1): 0.641 (active)
log fold change Tl+ flux (R275C/beta2Delta): 0.366 (active)
log fold change Tl+ flux (R275C/beta4): 0.803 (active)
log fold change Tl+ flux (R275C/Slo1WT/beta2): 0.107 (inactive)

CN(C)c1ccc(O)c2c1C[C@H]1C[C@H]3[C@H](N(C)C)C(=O)C(C(N)=O)=C(O)[C@@]3(O)C(=O)C1=C2O
inhibition [1]: -8.86%
score [2]: 0.98
rescue above control [3]: 0
cytochrome c release ratio [4]: 0.25
inhibition of aggregation [5]: 88.9%
glutamate uptake change [6]: 5.89%
aggregation suppression score [7]: 0.425
survival [8]: 9.58 (inactive)
fluorescence ratio [9]: 0.97 (inactive)
z-score [11]: -1.26 (inactive) and 2.96 (active)
log fold change Tl+ flux (F380Y/beta1): 0.00506 (inactive)
log fold change Tl+ flux (F380Y/beta4): 0.0112 (inactive)
log fold change Tl+ flux (R275C): -0.0348 (inactive)
log fold change Tl+ flux (R275C/beta1): -0.00562 (inactive)
log fold change Tl+ flux (R275C/beta2Delta): -0.0532 (inactive)
log fold change Tl+ flux (R275C/beta4): -0.0291 (inactive)
log fold change Tl+ flux (R275C/Slo1WT/beta2): -0.0415 (inactive)

OCCN1C[C@H](O)[C@@H](O)[C@H](O)[C@H]1CO
parasite load remaining [12]: 103% (inactive)
viability [12]: 80%
fluorescence ratio [9]: 1.05 (inactive)
mean signal [10]: 232 (inactive)
log fold change Tl+ flux (F380Y/beta1): -0.0621 (inactive)
log fold change Tl+ flux (F380Y/beta4): -0.0159 (inactive)
log fold change Tl+ flux (R275C): -0.0048 (inactive)
log fold change Tl+ flux (R275C/beta1): -0.0736 (inactive)
log fold change Tl+ flux (R275C/beta2Delta): -0.00824 (inactive)
log fold change Tl+ flux (R275C/beta4): -0.031 (inactive)
log fold change Tl+ flux (R275C/Slo1WT/beta2): -0.0316 (inactive)

CN(C)CC/C=C1\c2ccccc2COc2ccccc21
survival [8]: 18.8 (inactive)
parasite load remaining [12]: 66.1% (inactive) and 36% (inactive) and 100% (inactive)
viability [12]: 121% and 46.9% and 88.3%
inhibition [13]: -5% (inactive)
fluorescence ratio [9]: 0.98 (inactive)
mean signal [10]: 222 (inactive)
z-score [11]: -0.51 (inactive) and -1.11 (inactive)
log fold change Tl+ flux (F380Y/beta1): 0.078 (inactive)
log fold change Tl+ flux (F380Y/beta4): 0.0925 (inactive)
log fold change Tl+ flux (R275C): -0.0142 (inactive)
log fold change Tl+ flux (R275C/beta1): 0.119 (active)
log fold change Tl+ flux (R275C/beta2Delta): 0.0609 (inactive)
log fold change Tl+ flux (R275C/beta4): 0.0396 (inactive)
log fold change Tl+ flux (R275C/Slo1WT/beta2): -0.0225 (inactive)

CC(COc1ccccc1)NC(C)C(O)c1ccc(O)cc1 (centres undefined)
survival [8]: 10.8 (inactive)
parasite load remaining [12]: 51.4% (inactive) and 31.5% (inactive) and 101% (inactive)
viability [12]: 103% and 49.4% and 92.3%
fluorescence ratio [9]: 1 (inactive)
mean signal [10]: 247 (inactive)
z-score [11]: 0.74 (inactive)
log fold change Tl+ flux (F380Y/beta1): 0.0456 (inactive)
log fold change Tl+ flux (F380Y/beta4): 0.0762 (inactive)
log fold change Tl+ flux (R275C): 0.0486 (inactive)
log fold change Tl+ flux (R275C/beta1): 0.000959 (inactive)
log fold change Tl+ flux (R275C/beta2Delta): 0.0577 (inactive)
log fold change Tl+ flux (R275C/beta4): 0.0625 (inactive)
log fold change Tl+ flux (R275C/Slo1WT/beta2): 0.0192 (inactive)

COc1ccc([C@@H]2Sc3ccccc3N(CCN(C)C)C(=O)[C@@H]2OC(C)=O)cc1
survival [8]: 19.4 (inactive)
inhibition [13]: -1% (inactive)
fluorescence ratio [9]: 0.95 (inactive)
mean signal [10]: 243 (inactive)
log fold change Tl+ flux (F380Y/beta1): 0.0592 (inactive)
log fold change Tl+ flux (F380Y/beta4): 0.0311 (inactive)
log fold change Tl+ flux (R275C): -0.0404 (inactive)
log fold change Tl+ flux (R275C/beta1): 0.0836 (inactive)
log fold change Tl+ flux (R275C/beta2Delta): 0.0243 (inactive)
log fold change Tl+ flux (R275C/beta4): 0.104 (inactive)
log fold change Tl+ flux (R275C/Slo1WT/beta2): 0.0487 (inactive)

COc1cc(NC(C)CCCN)c2ncccc2c1 (centres undefined)
inhibition [1]: 18.8%
score [2]: 1.79
rescue above control [3]: 0
cytochrome c release ratio [4]: 0.68
inhibition of aggregation [5]: 78.1%
glutamate uptake change [6]: -1.37%
aggregation suppression score [7]: 1.22
survival [8]: 5.33 (inactive)
fluorescence ratio [9]: 0.96 (inactive)
mean signal [10]: 225 (inactive)
z-score [11]: -1.43 (inactive) and -2.4 (inactive)
log fold change Tl+ flux (F380Y/beta1): -0.102 (inactive)
log fold change Tl+ flux (F380Y/beta4): -0.0853 (inactive)
log fold change Tl+ flux (R275C): -0.164 (active)
log fold change Tl+ flux (R275C/beta1): 0.0817 (inactive)
log fold change Tl+ flux (R275C/beta2Delta): 0.0117 (inactive)
log fold change Tl+ flux (R275C/beta4): 0.0128 (inactive)
log fold change Tl+ flux (R275C/Slo1WT/beta2): -0.0635 (inactive)

Cc1cccc(CN2CCN(C(c3ccccc3)c3ccc(Cl)cc3)CC2)c1 (centres undefined)
inhibition [1]: 7.71%
score [2]: 1.9
rescue above control [3]: 1.73
cytochrome c release ratio [4]: 0.33
inhibition of aggregation [5]: 63.4%
glutamate uptake change [6]: 17.6%
aggregation suppression score [7]: 1.86
survival [8]: 3.33 (inactive)
fluorescence ratio [9]: 0.1 (active)
mean signal [10]: 222 (inactive)
z-score [11]: -1.5 (inactive)
log fold change Tl+ flux (F380Y/beta1): -0.208 (active)
log fold change Tl+ flux (F380Y/beta4): -0.141 (active)
log fold change Tl+ flux (R275C): 0.00971 (inactive)
log fold change Tl+ flux (R275C/beta1): -0.0498 (inactive)
log fold change Tl+ flux (R275C/beta2Delta): 0.0052 (inactive)
log fold change Tl+ flux (R275C/beta4): -0.091 (inactive)
log fold change Tl+ flux (R275C/Slo1WT/beta2): -0.00698 (inactive)

— PubChem BioAssay
